In the supplement of paper PMC10849652:
The full data set covers some 7,900 targets. This sample favours those with a hit. About 0.6% of all pairs of compound and target were hits.

Assays:
Assay in all cases: log2 fold change, soluble protein after heating vs DMSO (PISA); higher = thermal stabilisation; K562 cells, 10 uM, 30 min; active = over 0.2 and 3.5 SD of the protein, either way, in both replicates (recomputed)
[1] = compound: CC1=C(C=C(C=C1)NC(=O)C2=CC(=CC=C2)C(C)(C)C#N)NC3=CC4=C(C=C3)N=CN(C4=O)C
Outline: (§1)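 Soluble protein was quantified by TMTpro 16plex LC-MS/MS after channel sums were equalised. It was obtained as the supernatant after 21,000xg for 90 min from pooled aliquots of K562 cells (2×10^6 cells/mL, 10 μM compound, 30 min) heated for 3 min across 48°C-58°C and extracted in PBS with 0.5% NP-40 at 4°C. Thermal stability values are relative to control samples and come from duplicates. They are given as log2 fold changes.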

[2] = compound: CC1=C(C=C(C=C1)NC(=O)C2=CC(=CC=C2)N(C)C)NC(=O)C3=CC=C(C=C3)O
Outline: as §1

[3] = compound: CC1=CC=C(C=C1)SC2=C3C=C(SC3=CN=C2)C(=O)N
Outline: as §1

[4] = compound: CC1=NC(=CC=C1)C2=C(N=C(N2)C(C)(C)C)C3=CC4=NC=CN=C4C=C3
Outline: as §1

Nexturastat A = compound: CCCCN(Cc1ccc(C(=O)NO)cc1)C(=O)Nc1ccccc1 [Nexturastat A]
Outline: as §1

vemurafenib = compound: CCCS(=O)(=O)Nc1ccc(F)c(C(=O)c2c[nH]c3ncc(-c4ccc(Cl)cc4)cc23)c1F [vemurafenib]
Outline: as §1

[5] = compound: CCCS(=O)(=O)Nc1ccc(F)c(C(=O)c2c[nH]c3ncc(Cl)cc23)c1F
Outline: as §1

[6] = compound: CCCc1cc(C)[nH]c(=O)c1CNC(=O)c1cc(-c2ccnc(N3CCN(C)CC3)c2)cc2c1cnn2C(C)C
Outline: as §1

givinostat = compound: CCN(CC)Cc1ccc2cc(COC(=O)Nc3ccc(C(=O)NO)cc3)ccc2c1 [givinostat]
Outline: as §1

barasertib = compound: CCN(CCCOc1ccc2c(Nc3cc(CC(=O)Nc4cccc(F)c4)[nH]n3)ncnc2c1)CCOP(=O)(O)O [barasertib]
Outline: as §1

Measured: log2 fold change

PDCD6IP (UniProt Q8WUM4)
inactive: [1] 0.032 | [2] -0.079 | [3] 0.077 | [4] 0.058 | Nexturastat A 0.066 | vemurafenib 0.106 | [5] 0.153 | [6] 0.119 | givinostat 0.183 | barasertib 0.135

PCBP1 (UniProt Q15365)
inactive: [1] 0.034 | [2] -0.037 | [3] 0.112 | [4] 0.067 | Nexturastat A -0.038 | vemurafenib 0.022 | [5] 0.097 | [6] -0.011 | givinostat 0.013 | barasertib 0.021

PELP1 (UniProt Q8IZL8)
inactive: [1] -0.048 | [2] 0.044 | [3] 0.034 | [4] -0.02 | Nexturastat A 0.15 | vemurafenib -0.01 | [5] -0.038 | [6] -0.006 | givinostat 0.039 | barasertib -0.085

PPP1CA (UniProt P62136)
inactive: [1] -0.024 | [2] -0.019 | [3] -0.071 | [4] 0.164 | Nexturastat A -0.09 | vemurafenib -0.023 | [5] -0.05 | [6] 0 | givinostat -0.009 | barasertib 0.035

PRPF38B (UniProt Q5VTL8)
inactive: [1] -0.001 | [2] 0.001 | [3] -0.012 | [4] 0.015 | Nexturastat A -0.011 | vemurafenib 0.043 | [5] 0.042 | [6] -0.006 | givinostat 0.007 | barasertib 0.012

PTPMT1 (UniProt Q8WUK0)
inactive: [1] 0.043 | [2] -0.019 | [3] 0.025 | [4] 0.025 | Nexturastat A -0.114 | vemurafenib -0.047 | [5] 0.031 | [6] -0.029 | givinostat -0.029 | barasertib 0.041

PSMC1 (UniProt P62191)
UniProt P62191, sequence (P62191 whole entry, looked up): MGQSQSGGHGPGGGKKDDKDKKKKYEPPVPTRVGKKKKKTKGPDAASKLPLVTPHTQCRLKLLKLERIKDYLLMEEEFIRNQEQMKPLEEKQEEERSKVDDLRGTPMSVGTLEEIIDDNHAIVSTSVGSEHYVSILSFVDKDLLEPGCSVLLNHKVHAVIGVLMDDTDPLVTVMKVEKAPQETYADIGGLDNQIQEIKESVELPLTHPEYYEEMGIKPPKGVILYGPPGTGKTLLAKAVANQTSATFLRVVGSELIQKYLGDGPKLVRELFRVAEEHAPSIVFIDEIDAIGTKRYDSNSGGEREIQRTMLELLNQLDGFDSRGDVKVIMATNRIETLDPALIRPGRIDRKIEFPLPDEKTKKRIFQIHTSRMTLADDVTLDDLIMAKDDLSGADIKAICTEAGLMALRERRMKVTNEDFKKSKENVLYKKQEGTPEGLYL
inactive: [1] 0.024 | [2] 0.033 | [3] -0.038 | [4] -0.069 | Nexturastat A 0.026 | vemurafenib -0.064 | [5] -0.06 | [6] -0.012 | givinostat -0.073 | barasertib -0.073

PLBD2 (UniProt Q8NHP8)
inactive: [1] -0.053 | [2] 0.058 | [3] 0.02 | [4] -0.051 | Nexturastat A -0.053 | vemurafenib -0.028 | [5] 0.001 | [6] -0.008 | givinostat 0.004 | barasertib -0.013

PCYT1B (UniProt Q9Y5K3)
inactive: [1] 0.007 | [2] 0.022 | [3] 0.011 | [4] 0.034 | Nexturastat A -0.06 | vemurafenib 0.022 | [5] 0.049 | [6] -0.031 | givinostat 0.038 | barasertib 0.048

PMM2 (UniProt O15305)
inactive: [1] -0.102 | [2] 0.021 | [3] -0.014 | [4] -0.009 | Nexturastat A -0.124 | vemurafenib -0.04 | [5] -0.009 | [6] -0.055 | givinostat 0.015 | barasertib 0.003

PJA2 (UniProt O43164)
UniProt O43164, sequence (O43164 whole entry, looked up): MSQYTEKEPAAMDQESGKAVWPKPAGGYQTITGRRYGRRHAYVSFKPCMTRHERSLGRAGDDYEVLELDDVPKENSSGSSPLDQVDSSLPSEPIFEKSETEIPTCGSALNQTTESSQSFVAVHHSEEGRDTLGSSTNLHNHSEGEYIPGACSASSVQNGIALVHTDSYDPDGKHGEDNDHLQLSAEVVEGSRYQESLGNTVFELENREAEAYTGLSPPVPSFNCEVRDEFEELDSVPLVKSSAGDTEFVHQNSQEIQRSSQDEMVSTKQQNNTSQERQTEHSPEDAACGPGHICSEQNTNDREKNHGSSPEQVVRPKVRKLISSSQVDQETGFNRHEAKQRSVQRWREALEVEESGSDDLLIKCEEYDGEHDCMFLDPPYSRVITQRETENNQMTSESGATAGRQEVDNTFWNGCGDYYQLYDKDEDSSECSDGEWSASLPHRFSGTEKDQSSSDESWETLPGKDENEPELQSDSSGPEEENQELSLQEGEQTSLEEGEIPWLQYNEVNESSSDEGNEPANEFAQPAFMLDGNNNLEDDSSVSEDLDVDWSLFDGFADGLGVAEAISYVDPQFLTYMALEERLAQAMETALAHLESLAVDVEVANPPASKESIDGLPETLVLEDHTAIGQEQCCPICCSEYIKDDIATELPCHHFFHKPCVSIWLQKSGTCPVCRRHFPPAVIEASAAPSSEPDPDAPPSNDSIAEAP
inactive: [1] -0.059 | [2] 0.019 | [3] -0.008 | [4] -0.019 | Nexturastat A 0.188 | vemurafenib -0.024 | [5] -0.062 | [6] -0.024 | givinostat 0.017 | barasertib -0.004

PEX11B (UniProt O96011)
UniProt O96011, sequence (O96011 whole entry, looked up, change not shown): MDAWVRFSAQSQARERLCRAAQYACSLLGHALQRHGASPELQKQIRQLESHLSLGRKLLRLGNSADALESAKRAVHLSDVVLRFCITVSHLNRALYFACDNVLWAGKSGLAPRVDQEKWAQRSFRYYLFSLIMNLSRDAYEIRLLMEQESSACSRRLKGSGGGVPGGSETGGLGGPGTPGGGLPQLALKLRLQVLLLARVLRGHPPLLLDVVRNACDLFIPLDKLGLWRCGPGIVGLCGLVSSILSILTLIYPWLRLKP
inactive: [1] 0.06 | [2] -0.039 | [3] 0.321 | [4] -0.008 | Nexturastat A -0.076 | vemurafenib 0.08 | [5] 0 | [6] 0.029 | givinostat 0.008 | barasertib -0.002

PSPC1 (UniProt Q8WXF1)
inactive: [1] 0.022 | [2] 0.011 | [3] 0.01 | [4] 0.007 | Nexturastat A 0.053 | vemurafenib -0.003 | [5] 0.135 | [6] 0.167 | givinostat 0.036 | barasertib 0.01

PSMD13 (UniProt Q9UNM6)
inactive: [1] 0.03 | [2] 0.034 | [3] -0.068 | [4] -0.029 | Nexturastat A 0.064 | vemurafenib -0.05 | [5] -0.048 | [6] -0.016 | givinostat -0.05 | barasertib -0.041

QRICH1 (UniProt Q2TAL8)
inactive: [1] 0.064 | [2] -0.021 | [3] 0.06 | [4] 0.192 | Nexturastat A 0.158 | vemurafenib 0.173 | [5] 0.122 | [6] -0.215 | givinostat 0.07 | barasertib 0.214

PGGT1B (UniProt P53609)
inactive: [1] -0.062 | [2] 0.006 | [3] 0.002 | [4] 0.035 | Nexturastat A -0.073 | vemurafenib -0.022 | [5] -0.023 | [6] -0.025 | givinostat 0.009 | barasertib 0.035

PPM1G (UniProt O15355)
inactive: [1] 0.087 | [2] -0.04 | [3] -0.031 | [4] 0.048 | Nexturastat A -0.053 | vemurafenib 0.112 | [5] 0.13 | [6] 0.067 | givinostat 0.17 | barasertib 0.052

PTPN12 (UniProt Q05209)
inactive: [1] -0.026 | [2] -0.071 | [3] -0.037 | [4] -0.034 | Nexturastat A 0.162 | vemurafenib -0.002 | [5] 0.04 | [6] 0.07 | givinostat 0.072 | barasertib 0.127

PSMC3 (UniProt P17980)
inactive: [1] 0.013 | [2] 0.02 | [3] -0.024 | [4] -0.051 | Nexturastat A 0.034 | vemurafenib -0.063 | [5] -0.055 | [6] 0.002 | givinostat -0.034 | barasertib -0.059

PTK2B (UniProt Q14289)
inactive: [1] -0.09 | [2] 0 | [3] 0.06 | [4] -0.008 | Nexturastat A 0.217 | vemurafenib -0.129 | [5] 0 | [6] 0.06 | givinostat 0.421 | barasertib 0.031

PCNT (UniProt O95613)
UniProt O95613, sequence (O95613 whole entry, looked up): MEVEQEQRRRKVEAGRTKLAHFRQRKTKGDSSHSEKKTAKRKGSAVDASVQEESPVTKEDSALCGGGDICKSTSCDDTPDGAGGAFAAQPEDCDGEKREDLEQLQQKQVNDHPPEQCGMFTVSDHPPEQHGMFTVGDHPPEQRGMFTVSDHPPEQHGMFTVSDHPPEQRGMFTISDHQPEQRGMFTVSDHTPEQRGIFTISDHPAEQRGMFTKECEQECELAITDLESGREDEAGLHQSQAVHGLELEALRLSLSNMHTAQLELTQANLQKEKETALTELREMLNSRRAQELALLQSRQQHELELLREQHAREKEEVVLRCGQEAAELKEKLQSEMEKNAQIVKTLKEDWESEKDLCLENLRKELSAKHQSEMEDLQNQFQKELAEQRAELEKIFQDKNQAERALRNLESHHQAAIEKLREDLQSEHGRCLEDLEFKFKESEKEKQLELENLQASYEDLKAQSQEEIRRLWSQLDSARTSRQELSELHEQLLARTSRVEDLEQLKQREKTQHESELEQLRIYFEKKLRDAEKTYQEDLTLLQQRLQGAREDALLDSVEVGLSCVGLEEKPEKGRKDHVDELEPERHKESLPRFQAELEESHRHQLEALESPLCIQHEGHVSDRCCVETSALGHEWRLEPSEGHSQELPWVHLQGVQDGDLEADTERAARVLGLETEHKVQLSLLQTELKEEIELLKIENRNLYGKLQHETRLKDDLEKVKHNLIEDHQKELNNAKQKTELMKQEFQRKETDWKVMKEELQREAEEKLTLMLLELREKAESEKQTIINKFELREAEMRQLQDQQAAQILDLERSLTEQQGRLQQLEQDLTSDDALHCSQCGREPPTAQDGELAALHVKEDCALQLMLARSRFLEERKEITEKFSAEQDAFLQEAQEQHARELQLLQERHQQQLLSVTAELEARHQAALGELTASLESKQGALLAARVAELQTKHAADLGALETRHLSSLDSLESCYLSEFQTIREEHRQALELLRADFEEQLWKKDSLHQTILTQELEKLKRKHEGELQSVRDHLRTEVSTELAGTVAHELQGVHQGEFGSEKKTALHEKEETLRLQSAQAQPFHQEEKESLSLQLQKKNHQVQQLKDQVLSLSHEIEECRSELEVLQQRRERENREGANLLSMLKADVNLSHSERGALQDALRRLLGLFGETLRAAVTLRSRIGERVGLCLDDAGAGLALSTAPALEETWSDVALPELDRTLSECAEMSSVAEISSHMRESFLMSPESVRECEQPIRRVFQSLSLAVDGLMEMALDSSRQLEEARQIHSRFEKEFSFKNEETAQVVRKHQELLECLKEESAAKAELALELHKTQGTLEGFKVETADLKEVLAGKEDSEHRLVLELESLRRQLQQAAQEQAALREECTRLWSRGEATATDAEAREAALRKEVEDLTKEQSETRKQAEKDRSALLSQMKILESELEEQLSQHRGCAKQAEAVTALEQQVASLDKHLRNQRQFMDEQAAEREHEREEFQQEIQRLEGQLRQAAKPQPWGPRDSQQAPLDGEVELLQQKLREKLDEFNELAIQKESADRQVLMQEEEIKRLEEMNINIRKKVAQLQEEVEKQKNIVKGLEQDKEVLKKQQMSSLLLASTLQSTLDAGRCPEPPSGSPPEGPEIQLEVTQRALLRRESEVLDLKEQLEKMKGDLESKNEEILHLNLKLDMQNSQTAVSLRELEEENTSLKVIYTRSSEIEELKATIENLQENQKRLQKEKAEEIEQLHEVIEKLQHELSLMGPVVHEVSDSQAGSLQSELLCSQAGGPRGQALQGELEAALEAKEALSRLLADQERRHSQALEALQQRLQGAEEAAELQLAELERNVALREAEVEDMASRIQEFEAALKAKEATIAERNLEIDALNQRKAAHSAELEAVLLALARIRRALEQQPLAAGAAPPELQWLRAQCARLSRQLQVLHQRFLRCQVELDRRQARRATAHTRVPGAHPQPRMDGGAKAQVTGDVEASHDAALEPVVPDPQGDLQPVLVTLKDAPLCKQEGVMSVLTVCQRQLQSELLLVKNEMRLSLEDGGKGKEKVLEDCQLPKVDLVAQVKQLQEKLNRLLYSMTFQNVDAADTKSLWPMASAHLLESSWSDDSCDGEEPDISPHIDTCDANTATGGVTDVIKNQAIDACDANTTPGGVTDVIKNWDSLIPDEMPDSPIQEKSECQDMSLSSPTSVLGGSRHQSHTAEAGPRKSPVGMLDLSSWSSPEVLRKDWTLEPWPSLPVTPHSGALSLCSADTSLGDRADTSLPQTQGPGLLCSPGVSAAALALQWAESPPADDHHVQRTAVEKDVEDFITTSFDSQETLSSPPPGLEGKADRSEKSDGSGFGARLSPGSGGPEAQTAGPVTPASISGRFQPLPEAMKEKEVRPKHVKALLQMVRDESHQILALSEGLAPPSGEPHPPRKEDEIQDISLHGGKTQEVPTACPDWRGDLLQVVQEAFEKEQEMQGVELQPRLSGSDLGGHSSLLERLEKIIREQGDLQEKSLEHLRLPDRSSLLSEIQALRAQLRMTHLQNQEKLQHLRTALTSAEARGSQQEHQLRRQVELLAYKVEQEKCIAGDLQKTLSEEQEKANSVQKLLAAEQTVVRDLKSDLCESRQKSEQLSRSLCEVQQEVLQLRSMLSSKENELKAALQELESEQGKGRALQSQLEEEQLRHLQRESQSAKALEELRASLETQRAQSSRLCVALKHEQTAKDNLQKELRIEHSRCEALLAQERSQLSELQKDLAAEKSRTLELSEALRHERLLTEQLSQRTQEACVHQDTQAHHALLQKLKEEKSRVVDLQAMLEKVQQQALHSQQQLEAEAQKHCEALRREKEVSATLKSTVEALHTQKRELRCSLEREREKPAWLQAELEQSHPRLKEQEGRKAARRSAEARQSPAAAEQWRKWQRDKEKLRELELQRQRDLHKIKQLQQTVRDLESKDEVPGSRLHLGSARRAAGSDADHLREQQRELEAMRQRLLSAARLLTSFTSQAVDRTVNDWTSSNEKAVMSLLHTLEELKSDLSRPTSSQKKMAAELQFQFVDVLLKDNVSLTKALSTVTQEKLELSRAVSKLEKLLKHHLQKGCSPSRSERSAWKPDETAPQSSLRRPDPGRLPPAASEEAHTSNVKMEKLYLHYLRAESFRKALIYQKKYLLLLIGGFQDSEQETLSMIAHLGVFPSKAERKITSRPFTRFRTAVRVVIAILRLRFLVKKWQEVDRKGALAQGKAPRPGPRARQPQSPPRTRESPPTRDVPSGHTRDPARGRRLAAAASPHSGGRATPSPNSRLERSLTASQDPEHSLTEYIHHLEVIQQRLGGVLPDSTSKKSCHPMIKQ
inactive: [1] -0.104 | [2] 0.068 | [3] -0.117 | [4] -0.116 | Nexturastat A 0.007 | vemurafenib -0.122 | [5] -0.103 | [6] -1.05 | givinostat 0.255 | barasertib 0.045

PLA2G15 (UniProt Q8NCC3)
inactive: [1] 0.04 | [2] -0.013 | [3] 0.005 | [4] -0.026 | Nexturastat A 0.089 | vemurafenib 0.044 | [5] 0.001 | [6] -0.063 | givinostat 0.019 | barasertib 0.024

POGLUT1 (UniProt Q8NBL1)
inactive: [1] -0.063 | [2] -0.027 | [3] -0.081 | [4] -0.024 | Nexturastat A -0.025 | vemurafenib -0.139 | [5] -0.034 | [6] 0.043 | givinostat 0.052 | barasertib -0.022

PSMD9 (UniProt O00233)
inactive: [1] -0.012 | [2] 0.018 | [3] 0.021 | [4] 0.012 | Nexturastat A -0.068 | vemurafenib -0.014 | [5] -0.021 | [6] -0.016 | givinostat -0.004 | barasertib 0

PPP2R5C isoform 4 (UniProt Q13362)
inactive: [1] -0.016 | [2] 0.004 | [3] 0.014 | [4] -0.064 | Nexturastat A 0.016 | vemurafenib 0.074 | [5] -0.004 | [6] -0.027 | givinostat -0.001 | barasertib 0.057

POLA1 (UniProt P09884)
inactive: [1] -0.001 | [2] -0.029 | [3] -0.003 | [4] 0.052 | Nexturastat A -0.064 | vemurafenib 0.064 | [5] 0.053 | [6] 0.024 | givinostat 0.093 | barasertib 0.098

PEX16 isoform 2 (UniProt Q9Y5Y5)
inactive: [1] 0.017 | [2] 0.038 | [3] 0.083 | [4] 0.146 | Nexturastat A -0.033 | vemurafenib 0.071 | [5] 0.089 | [6] -0.07 | givinostat 0.006 | barasertib -0.007

POP1 (UniProt Q99575)
inactive: [1] 0.03 | [2] -0.001 | [3] 0.004 | [4] -0.02 | Nexturastat A -0.011 | vemurafenib -0.004 | [5] 0.021 | [6] 0.018 | givinostat -0.009 | barasertib -0.042

PEX7 (UniProt O00628)
UniProt O00628, sequence (O00628 whole entry, looked up): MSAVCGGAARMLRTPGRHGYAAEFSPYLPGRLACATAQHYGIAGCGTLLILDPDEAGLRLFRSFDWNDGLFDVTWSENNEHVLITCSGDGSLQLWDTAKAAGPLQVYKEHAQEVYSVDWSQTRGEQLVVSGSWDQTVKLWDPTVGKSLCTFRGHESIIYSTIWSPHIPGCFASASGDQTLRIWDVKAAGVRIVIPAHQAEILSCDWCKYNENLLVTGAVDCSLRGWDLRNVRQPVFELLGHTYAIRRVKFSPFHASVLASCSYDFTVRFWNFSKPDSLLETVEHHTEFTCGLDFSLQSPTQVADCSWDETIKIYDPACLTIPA
inactive: [1] 0.061 | [2] -0.011 | [3] 0.025 | [4] -0.066 | Nexturastat A -0.041 | vemurafenib -0.049 | [5] 0.007 | [6] -0.035 | givinostat -0.107 | barasertib -0.089

PKN1 isoform 2 (UniProt Q16512)
inactive: [1] 0.01 | [2] 0.002 | [3] 0.019 | [4] 0.014 | Nexturastat A 0.053 | vemurafenib 0.023 | [5] 0.03 | [6] 0.022 | givinostat 0.059 | barasertib 0.03
